From PubChem BioAssay AID1347426 (Functional Genomics Laboratory (NCATS/FGL), 2020) come the findings set out here.

The campaign covered roughly 31,000 sequences. About 1,400 (4.5%) were called active.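 The calls were made as follows: active = median seed-adjusted z-score above 1 or below -1; inactive = the rest.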 This excerpt belongs to a sample that is enriched for actives.

The nature of this assay: Novel Modifiers of Survival Motor Neuron (SMN) Protein: Gene Identification via Genome-wide siRNA Screen.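 Also: luminescence tracks full-length SMN protein made from the SMN2 reporter.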 The settings on record: HEK293T SMN2-luciferase reporter, siRNA knockdown, 72 h; actives lie on both sides. In short, it runs like this: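 Steps: spot 1 pmol siRNA, add Lipofectamine RNAiMax in serum-free DMEM, seed HEK293T SMN2–luciferase reporter cells; incubate 72 h at 37 °C; add ONE-Glo; normalize luminescence to control siRNA, log10, MAD. Candidates: |MAD| > 1.0.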
In the case of GAACGAGUGAGAGAAUAUATT against TTC9C, the median seed-adjusted z-score was -0.571 (inactive).

Take GGCUAGUACUGACAGAUGATT against CREB3: the median seed-adjusted z-score is 0.0509 (inactive).

For the sequence CCUCCAACGUAUCAUGAGATT against CYP7A1, the median seed-adjusted z-score is -0.0092 (inactive).

On to AGAACUUGAUGCUCCGAGATT against ITGA7, for which the median seed-adjusted z-score is 0.13 (inactive).

CAUUCGCAAAGGUAUCAUUTT against SLC20A2: the median seed-adjusted z-score is -0.0546 (inactive).

Turning to GGAGCAUAAAGUAGACCGATT against ABCA10, the median seed-adjusted z-score was -0.104 (inactive).

For the sequence CGAGACGUAUUAUAUCUUUTT against COL4A3BP, the median seed-adjusted z-score is 0.0391 (inactive).

Take CAACGGCUUCUGUCAUUUATT against SUCLG1: the median seed-adjusted z-score is -0.63 (inactive).

With UGAUAGAGAUCAACCCAUATT against PSMB5, the median seed-adjusted z-score was -1.37 (active).

For the sequence GCAUCGGCAUUGAAGGCUUTT against ALOX15B, the median seed-adjusted z-score is 0.156 (inactive).

In the case of GGGCCGAACUGAAAUACGATT against FGD2, the median seed-adjusted z-score was 0.0293 (inactive).

In the case of GCACUUGUAUAAUCAGACUTT against MRLC2, the median seed-adjusted z-score is -0.492 (inactive).

As to GCUUGUCUUUCAACCCGAUTT against PARP4, the median seed-adjusted z-score was -0.226 (inactive).

As for GAGUUCCUCUUGGAUCUAATT against CASQ2, the median seed-adjusted z-score is 0.4 (inactive).

For CACCUGCGAGUGUUCCAAUTT against CSTB, the median seed-adjusted z-score was 1.08 (active).

For GUGUGAGGGUUGAACUCAATT against EGLN1, the median seed-adjusted z-score is 2.05 (active).

As to CAACCAUGUUCAGUAUAGATT against SPINK9, the median seed-adjusted z-score was 0.392 (inactive).

Take GCCUUUACCCUUGAAGAAATT against ME3: the median seed-adjusted z-score was 0.166 (inactive).

For GACAAUCGACCGAAAGCAATT against PPP4C, the median seed-adjusted z-score was 1.15 (active).

As for CAUGUAAACUUGCUGUUUUTT against CKS1B, the median seed-adjusted z-score is 0.00314 (inactive).

Take CCCACUACAGAAGACUUAUTT against SLC4A1: the median seed-adjusted z-score was -0.861 (inactive).

With GAUAGAAGCAUGGAAUUGATT against MRS2, the median seed-adjusted z-score was 1.38 (active).

With GCAACAUCCUCAUUGUAUUTT against MCHR2, the median seed-adjusted z-score was -0.658 (inactive).

On to UCAUAUAGGCAAAAUUUAATT against POU3F2, for which the median seed-adjusted z-score is -0.179 (inactive).

Turning to GAACUUCACAAGUUCCUCATT against RAB31, the median seed-adjusted z-score is 0.41 (inactive).

As for CAUUGAACGCAGUCCCUUUTT against FLNC, the median seed-adjusted z-score is 0.00217 (inactive).

For GAACUUGACCAGUUAGACUTT against GTF3C3, the median seed-adjusted z-score was 0.21 (inactive).

For the sequence GGGUUUAACUUUCAGAGAUTT against VN2R1P, the median seed-adjusted z-score is -0.25 (inactive).

For the sequence CCAUAGUCUUCAUCUACGATT against GPR153, the median seed-adjusted z-score is -1.08 (active).

Consider GCGAUUGCUUUGAUGGGUATT against LTBP1, for which the median seed-adjusted z-score was 0.143 (inactive).

Turning to GAUGAUUACAUAUCAGAGATT against ZNF630, the median seed-adjusted z-score is -0.533 (inactive).

For AGUUCCCUUUGUAACCAUATT against ZNF669, the median seed-adjusted z-score was 0.175 (inactive).

Consider GGAUCGCUGUCUCUAACUUTT against RRM1, for which the median seed-adjusted z-score was -5.51 (active).

On to GUUCAGCCGUGGAAAGAAATT against WFDC6, for which the median seed-adjusted z-score was 0.0443 (inactive).

AGACGGUGACUUACAAAAATT against ARF6: the median seed-adjusted z-score was -0.805 (inactive).

On to GGAUGAGUACAGAUUUACATT against CLPX, for which the median seed-adjusted z-score is -0.0436 (inactive).

Regarding GGAGAGACAUCGUCAGCUATT against AGXT, the median seed-adjusted z-score was 0.017 (inactive).

Turning to GCAUGAACCAGUUAUCACATT against SCYL2, the median seed-adjusted z-score is -0.0652 (inactive).

With CCACACCAUUAUGACCAUUTT against FUT1, the median seed-adjusted z-score was 0.000845 (inactive).

Consider CAACAGAAUAUGCCGUAUATT against SNRPA1, for which the median seed-adjusted z-score was -2.71 (active).

With GGUUGAUGCAGACAACAAATT against LGTN, the median seed-adjusted z-score was 0.491 (inactive).

On to CCAUCAUCCCUAAGCGAAUTT against REXO1, for which the median seed-adjusted z-score is -0.748 (inactive).

As for CACUGUCCUUGGGUGAAUATT against ZDHHC20, the median seed-adjusted z-score was -0.936 (inactive).

Turning to GCUAUAAGGUGGAACGGCATT against POLR2A, the median seed-adjusted z-score was -3.81 (active).

Regarding AGCAAUAACUCGUGUAGCATT against EFNA2, the median seed-adjusted z-score was -0.314 (inactive).

UGAUGGAAGUUGUCACUUATT against BLK: the median seed-adjusted z-score was -0.274 (inactive).

On to CCUUCAGUCUUAACUCCAATT against ZKSCAN1, for which the median seed-adjusted z-score is 0.229 (inactive).

CGGAAGGACAGACAAGUAATT against SIGLEC9: the median seed-adjusted z-score was 0 (inactive).

As for GGACUCAGCAGGAUACAAUTT against FOXJ2, the median seed-adjusted z-score is -0.627 (inactive).

As for GCAAGAAAAAUCUAAGGAATT against ZNF57, the median seed-adjusted z-score was 0 (inactive).

In the case of GCACACUUGAGUUUGUGUATT against HES6, the median seed-adjusted z-score is 0.71 (inactive).

For CAGUCUUCACUGACAACUATT against VIP, the median seed-adjusted z-score was 1.52 (active).

For CAAUGUCCGUGAUCAUGAUTT against SARDH, the median seed-adjusted z-score is -0.195 (inactive).

In the case of CAGACUACCCUGAUAGUUUTT against FLVCR1, the median seed-adjusted z-score is 0.197 (inactive).

For the sequence UCUUAUCCUUUGUCGCAGATT against LMO3, the median seed-adjusted z-score is 0.496 (inactive).

On to CAGUUGCAACUCUUCGUGATT against ALB, for which the median seed-adjusted z-score is -0.153 (inactive).

GGUCACGGAUUGCUUUUUATT against DUS1L: the median seed-adjusted z-score is 0.0698 (inactive).

Take GAUUAACCAAGGUUGAGAATT against CNGA1: the median seed-adjusted z-score is -1.08 (active).

In the case of GGGAUCAACUUAGAAGAGATT against POU6F1, the median seed-adjusted z-score was 0.978 (inactive).

As for GAAAGAAGAAUAUACUGAUTT against RBBP6, the median seed-adjusted z-score is -0.212 (inactive).

As for GAGUUUUUAUGGACUCUCATT against GRIK4, the median seed-adjusted z-score is 0.249 (inactive).

On to CCUCAACUAUCAGAACAAUTT against KLF10, for which the median seed-adjusted z-score is 0.616 (inactive).

With GACUGACGAUGACACGGAATT against KPNA6, the median seed-adjusted z-score is -1.54 (active).

As for GCAAUAUGUUUAUCCAUAATT against CSE1L, the median seed-adjusted z-score is 0.425 (inactive).

As to GGUUCACGGCUAAAGCAAUTT against DGCR8, the median seed-adjusted z-score is -0.266 (inactive).

Take GCUCAAGAGCUUGCACAGATT against SLC25A42: the median seed-adjusted z-score was -1.02 (active).

Consider CAUGAUCUCCGGCUACCUATT against SLCO2B1, for which the median seed-adjusted z-score was 0.289 (inactive).

As to UGGAAUACAUGGAUCAGAATT against HEPACAM, the median seed-adjusted z-score is -0.063 (inactive).

Regarding GGAUCGUGGUCUUUCCAAATT against FNTA, the median seed-adjusted z-score was 1.04 (active).

For the sequence GCUACACUCAACUACCUGATT against ADCY5, the median seed-adjusted z-score is -0.123 (inactive).

With GCUCAUUGGUACAAUGUCATT against POLE, the median seed-adjusted z-score is -1.55 (active).

On to GAAUGACCCUGUACCCUAUTT against TAF2, for which the median seed-adjusted z-score is -0.243 (inactive).

With GACAUAUGCAAGAACUAUATT against PSAP, the median seed-adjusted z-score was 0.107 (inactive).

As to GACUGAAUGUUUAUACAGUTT against OSBPL1A, the median seed-adjusted z-score is 0.0845 (inactive).

Take GGAAAGAGAACGAAUCGAATT against PPM1D: the median seed-adjusted z-score was -0.66 (inactive).

For the sequence CUACUUCCGCAACCAGCUATT against UNC119, the median seed-adjusted z-score is 0.171 (inactive).

For the sequence AGAUCGAGCCGGACAUGAUTT against NACC1, the median seed-adjusted z-score was 1.59 (active).

For the sequence CAAGGUUGAUGGGCGUGUATT against HNRNPA3, the median seed-adjusted z-score was 0.915 (inactive).

Consider AAGUGUGCCUGAAUACUAUTT against KHDRBS2, for which the median seed-adjusted z-score was -0.335 (inactive).

In the case of GAGACUUUCUACAAUACUATT against EIF4A2, the median seed-adjusted z-score is 0 (inactive).

For the sequence GGUGAAUACUUCCGGUACATT against SULT2B1, the median seed-adjusted z-score was 0 (inactive).

Turning to CGAUGGAGAUGUUUCGGGATT against KCNA2, the median seed-adjusted z-score is -1.03 (active).

For AGAACAUCCUGAUAGACCUTT against PIM2, the median seed-adjusted z-score was 0.00597 (inactive).

For CCUUUAUGCCUGAUCCUCATT against SULT1C3, the median seed-adjusted z-score is -0.731 (inactive).

Turning to GAAACUAUAUCCACAUCAATT against GIPR, the median seed-adjusted z-score was 0.475 (inactive).

As for CCUCUUACACUUUUCCGAATT against PECI, the median seed-adjusted z-score was -0.0254 (inactive).

Take CCCUCAAGGUACAAACAUUTT against POLD1: the median seed-adjusted z-score was -0.715 (inactive).

As to GGAGAUCCGUGAUGUAACATT against RUVBL2, the median seed-adjusted z-score was -0.0764 (inactive).

Turning to GAGUCAGGAUCGCAAGUCATT against SAFB2, the median seed-adjusted z-score is 0.0394 (inactive).

Regarding CCAUGAUCCUGUGGAUAAATT against HNRNPA2B1, the median seed-adjusted z-score is 1.33 (active).

For the sequence UCAUCACAGCGGUACUGUATT against ITGAX, the median seed-adjusted z-score was -0.0677 (inactive).

As for GGCUGGUACCUGGAUGAGATT against FTCD, the median seed-adjusted z-score was -0.27 (inactive).

Turning to GGAUGGAGACUACGAGUUUTT against STK4, the median seed-adjusted z-score was 0.652 (inactive).

Turning to GCUCGUAAGAGUGCAAGUATT against USPL1, the median seed-adjusted z-score was -1.87 (active).

Take “GAGUCACUUCUAAUAAACATT against FOLR2”: the median seed-adjusted z-score is -0.0835 (inactive).

With GGGUGUCUGCGAUUAUCUUTT against WDFY1, the median seed-adjusted z-score was 0.979 (inactive).

For AGUCAAGAACAAUACCCAATT against SNRPD2, the median seed-adjusted z-score was -0.849 (inactive).

Take CGUCUGACUUCGCUAGCAATT against HOXD11: the median seed-adjusted z-score is -0.185 (inactive).

Regarding CUAUCACCUGGACUGUAUATT against RNF11, the median seed-adjusted z-score was -0.365 (inactive).

Consider GAACAUAUCAAGACCGGUUTT against MED30, for which the median seed-adjusted z-score is -2.06 (active).

With GAAACACGUCAGUCCUAAUTT against LHX8, the median seed-adjusted z-score is 0 (inactive).

GGGAAGGCAAUAAAACUUATT against TAAR9: the median seed-adjusted z-score was -1.07 (active).

Take GGCUUUCAUUGAGCAGGAATT against ATP6V1E2: the median seed-adjusted z-score is -0.162 (inactive).

Take CAAAGUAUCUGGAGAACCATT against KIF2C: the median seed-adjusted z-score was 0.0122 (inactive).

Consider CCAUCUGUUUGAACUUAGATT against TLR5, for which the median seed-adjusted z-score was 0 (inactive).

As for GUACAGACCUGAGAAUUCUTT against CTSL2, the median seed-adjusted z-score is -1.04 (active).

Consider GGUCCGCAAAGGCUUCUGATT against VWA1, for which the median seed-adjusted z-score was 0.289 (inactive).

Regarding GAAACCCUAUUACGAUGAATT against SOX30, the median seed-adjusted z-score was -0.167 (inactive).
